Several values for one entry are separate records, joined by “and”; a condition that tells them apart may be missing. Equal entries are not always repeated. Results filed as inconclusive are left out. The source holds several records for some structures; these can differ, active in one and inactive in another. Activity calls are given as the source filed them. Unless noted, calls come from the whole dose curve.

A short description of assay [1]: Nuclear factor erythroid 2-related factor 2/antioxidant responsive element (Nrf2/ARE) small molecule agonists: qHTS cell viability counter screen in human keratinocytes (AID 1919968; active = well fitted curve in the direction sought with a large enough effect in the repeat runs; an effect the other way counts as inactive or inconclusive; note: nearly all actives have a fitted effect of over 55% in size; note: potency is the fitted concentration of half-maximal effect). The method, boiled down:
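Stably transfected HaCaT (KeratinoSens), 1,500/well. Test agents in DMSO were applied for 23 h, 37 C/5% CO2. CellTiter-Fluor was incubated 1 h before the fluorescence read.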
(In qHTS, concentration-response curves come from the screen itself.)

Assay [2] can be described thus: Nuclear factor erythroid 2-related factor 2/antioxidant responsive element (Nrf2/ARE) small molecule agonists: luciferase reporter gene qHTS assay in human keratinocytes (AID 1919969). Note: nearly all actives have a fitted effect of over 35% in size. Note: potency is the fitted concentration of half-maximal effect. A general note: In a reporter assay the amount or activity of a reporter protein is the signal.
Assay [3] addresses Gonadotropin-releasing hormone receptor (Homo sapiens) (UniProt P30968). Kind of assay: Human gonadotropin-releasing hormone receptor (GnRHR) small molecule agonists, calcium flux assay in GnRHR-HEK293 cells (AID 1920063). Note: nearly all actives have a fitted effect of over 35% in size. The method, boiled down: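 Stable human GnRHR HEK293 line. 18 h plating, then calcium dye for 1 h at 37 C. Agonist-mode compound addition from DMSO stocks; fluorescence monitored 3 min.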
Background: A change in cytosolic calcium serves as a functional read-out for many receptors and channels.

The target of assay [4] is KiSS-1 receptor (Homo sapiens) (UniProt Q969F8). Kind of assay: Human kisspeptin (KISS1R) small molecule agonists, calcium flux assay in KISS1R-HEK293 cells (AID 1920064; active = well fitted curve in the direction sought with a large enough effect in the repeat runs; an effect the other way counts as inactive or inconclusive). The method, boiled down:
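After overnight (18 h) culture at 37 C/5% CO2, human KISS1R-HEK293 cells received calcium dye for 1 h, then test compound; emission at 540 nm (excitation 480 nm) was tracked for 3 min.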

Assay [5] in a line: G protein-coupled receptor (GPCR) small molecule agonists, calcium flux assay: HEK293 wild type cell line counter screen (AID 1920065). A digest of the protocol: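 Following 18 h incubation at 37 C/5% CO2, plates got calcium dye for 1 h; compounds, ATP or DMSO were then pinned in and fluorescence followed kinetically (480/540 nm).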
Assay [6] can be described thus: p53 small molecule agonists, cell-based qHTS assay with human liver microsomes (AID 1963577).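 Note: p53 response element beta-lactamase reporter cells with liver microsomes plus NADPH.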 The method, boiled down: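 With metabolic activation: human liver microsomes (0.5 mg/mL final) plus NADPH (0.5 mg/mL final) added alongside compounds to p53RE-bla cells; 16 h 37 C exposure; beta-lactamase read by LiveBLAzer fluorescence.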
The nature of assay [7]: p53 small molecule agonists, cell-based qHTS assay with human liver microsomes: qHTS cell viability counter screen (AID 1963579). Note: nearly all actives have a fitted effect of over 45% in size. Note: potency is the fitted concentration of half-maximal effect. The method, boiled down: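 Metabolic activation used human liver microsomes and NADPH, both 0.5 mg/mL final, over 16 hours at 37 C on p53RE-bla cells (4,000/well). Cytotoxicity measured by CellTiter-Glo luminescence, 30 min at room temperature.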

Assay [8] in a line: p53 small molecule agonists, cell-based qHTS assay with rat liver microsomes: qHTS cell viability counter screen (AID 1963580). Note: nearly all actives have a fitted effect of over 45% in size. A digest of the protocol:
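After the beta-lactamase ratio was read, CellTiter-Glo was added to the same wells and luminescence measured at 30 min; cells had been treated 16 h at 37 C with compounds, rat liver microsomes and NADPH (0.5 mg/mL final each).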

Assay [9] can be described thus: p53 small molecule agonists, cell-based qHTS assay: qHTS cell viability counter screen (AID 1963581). Note: nearly all actives have a fitted effect of over 45% in size. A digest of the protocol: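 qHTS counter screen: 16 h compound exposure at 37 C of p53RE-bla HCT-116 cells (4,000 per well, seeded 5 h prior), cell viability by ATP luminescence.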
A short description of assay [10]: p53 small molecule agonists, cell-based qHTS assay (AID 1963582; active = well fitted activation curve with a large enough effect in the signal ratio in the repeat runs, not every such curve was filed as active; the % refers to the signal ratio). The method, boiled down:
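Measured: fluorescence from cleaved LiveBLAzer substrate. System: p53RE-bla cells, 16 h compound treatment at 37 C, 2 h substrate step at room temperature.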

Assay [11] deals with 5-hydroxytryptamine receptor 2A (Homo sapiens) (UniProt P28223). Nature of the assay: 5-hydroxytryptamine receptor 2A (HTR2A) small molecule antagonists, cell-based qHTS assay (AID 1963586). Note: nearly all actives have a fitted effect of over 45% in size. A digest of the protocol:
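CHO cells stably expressing human HTR2A were plated for 18 h at 37 C, then loaded with calcium dye for 1 h. Compounds were preincubated 5 min at room temperature before DOI (4 nM solution) was added. Kinetic fluorescence was read for 3 min.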

Assay [12] has the same target. Kind of assay: 5-hydroxytryptamine receptor 2A (HTR2A) small molecule agonists, cell-based qHTS assay (AID 1963587). Note: nearly all actives have a fitted effect of over 30% in size. The method, boiled down: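 CHO cells stably expressing human HTR2A, plated 18 h, loaded with calcium dye 1 h at 37 C. Agonist mode: compounds added and intracellular calcium fluorescence recorded kinetically for 2 min at 1 sec intervals.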
Assay [13] concerns the target Muscarinic acetylcholine receptor M1 (Homo sapiens) (UniProt P11229). Kind of assay: Cholinergic receptor muscarinic 1 (CHRM1) small molecule antagonists, cell-based qHTS assay (AID 1963588). Note: nearly all actives have a fitted effect of over 40% in size. A digest of the protocol:
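Compounds were tested at 15 concentrations in three independent runs. Dye-loaded CHRM1-CHO cells were exposed 5 min at room temperature before stimulation by acetylcholine added at 50nM. Intracellular calcium was read kinetically on FDSS for 3 min.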

Assay [14] is described as follows: cAMP Responsive Elements (CRE) small molecule agonists, cell-based qHTS assay (AID 1963590). A digest of the protocol:
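Test agents in DMSO were incubated 3 h at 37 C/5% CO2 with CRE-bla HEK 293T cells seeded 18 h earlier; LiveBLAzer B/G FRET substrate was added and read after 2 h at room temperature.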

In assay [15] the target is Beta-2 adrenergic receptor (Homo sapiens) (UniProt P07550). Nature of the assay: Adrenergic beta2 receptor (ADRB2) small molecule antagonists, cell-based qHTS assay (AID 1963592). Note: series mostly up to about 92 µM; nearly all actives have a fitted effect of over 50% in size. A digest of the protocol: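 Assay format: CHO-ADRB2 cells, 18-20hr seeding at 37C/5% CO2, then compound plus 1nM isoproterenol agonist mix for 0.5hr RT. Homogeneous time-resolved fluorescence cAMP detection after 1hr, expressed as 665/615 nm ratio.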

Assay [16] has the same target. Nature of the assay: Adrenergic beta2 receptor (ADRB2) small molecule agonists, cell-based qHTS assay (AID 1963593).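 Note: CHO cells stably overexpressing human ADRB2.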 A digest of the protocol: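 CHO cells stably over-expressing ADRB2 were plated overnight at 37C, then dosed with compounds plus a stimulation mix containing 100uM IBMX and 25uM Ro-20-1724 for 0.5hr at room temperature. cAMP was measured by HTRF competition, 1hr.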

The target in assay [17] is D(2) dopamine receptor (Homo sapiens) (UniProt P14416). Nature of the assay: Dopamine D2 receptor (DRD2) small molecule agonists, cell-based qHTS assay (AID 1963594). Note: nearly all actives have a fitted effect of over 35% in size. The method, boiled down: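 HEK293 cells stably expressing human DRD2, pre-treated with PDE inhibitor Ro20-1724 (0.1 mM final) and compound 10 min at room temperature, then stimulated with NKH477 (200nM […]) for 30 min. cAMP read by HTRF (665/620 nm).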

For assay [18] the target is unchanged. Nature of the assay: Dopamine D2 receptor (DRD2) small molecule antagonists, cell-based qHTS assay (AID 1963595; active = well fitted inhibition curve with a large enough effect in the signal ratio in the repeat runs, with a control signal flat; the % refers to the signal ratio). The method, boiled down: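 DRD2-HEK293; 0.1 mM Ro20-1724; cpd 10 min RT; NKH477 200 nM + quinpirole 12 nM, 30 min RT; HTRF cAMP (cAMP-d2/anti-cAMP cryptate), 665/620 nm ratio after 1 h.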
Assay [19] has as its target Muscarinic acetylcholine receptor M1 (Homo sapiens) (UniProt P11229). Kind of assay: Cholinergic receptor muscarinic 1 (CHRM1) small molecule agonists, cell-based qHTS assay (AID 1963589). Note: nearly all actives have a fitted effect of over 35% in size. The method, boiled down: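 Kinetic fluorescence (1 s intervals) of calcium-sensitive dye in human M1 CHO cells after compound addition; cells pre-incubated 18 h at 37 C/5% CO2 and dye-loaded 1 h.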

Assay [20] can be described thus: cAMP Responsive Elements (CRE) small molecule antagonists, cell-based qHTS assay (AID 1963591; active = well fitted inhibition curve with a large enough effect in the signal ratio in the repeat runs, not every such curve was filed as active; the % refers to the signal ratio). A digest of the protocol: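 Reporter line CRE-bla HEK 293T in dialyzed-FBS DMEM; cells preincubated 18 h, treated 3 h with compound plus NKH477 (0.25 uM final); LiveBLAzer FRET, 2 h RT.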

Sequence of D(2) dopamine receptor (Homo sapiens) (P14416 whole entry, looked up): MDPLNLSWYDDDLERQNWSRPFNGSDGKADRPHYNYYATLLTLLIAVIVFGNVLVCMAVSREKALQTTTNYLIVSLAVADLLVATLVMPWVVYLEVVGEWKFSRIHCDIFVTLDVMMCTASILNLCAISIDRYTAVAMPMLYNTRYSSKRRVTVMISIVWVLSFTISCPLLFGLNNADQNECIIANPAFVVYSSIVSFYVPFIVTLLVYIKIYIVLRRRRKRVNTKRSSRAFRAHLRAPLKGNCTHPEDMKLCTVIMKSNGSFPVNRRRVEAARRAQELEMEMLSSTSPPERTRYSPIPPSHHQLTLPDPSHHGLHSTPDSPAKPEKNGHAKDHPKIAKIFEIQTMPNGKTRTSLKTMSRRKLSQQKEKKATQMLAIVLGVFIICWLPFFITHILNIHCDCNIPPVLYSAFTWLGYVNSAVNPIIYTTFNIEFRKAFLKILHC
Sequence of 5-hydroxytryptamine receptor 2A (Homo sapiens) (P28223 whole entry, looked up): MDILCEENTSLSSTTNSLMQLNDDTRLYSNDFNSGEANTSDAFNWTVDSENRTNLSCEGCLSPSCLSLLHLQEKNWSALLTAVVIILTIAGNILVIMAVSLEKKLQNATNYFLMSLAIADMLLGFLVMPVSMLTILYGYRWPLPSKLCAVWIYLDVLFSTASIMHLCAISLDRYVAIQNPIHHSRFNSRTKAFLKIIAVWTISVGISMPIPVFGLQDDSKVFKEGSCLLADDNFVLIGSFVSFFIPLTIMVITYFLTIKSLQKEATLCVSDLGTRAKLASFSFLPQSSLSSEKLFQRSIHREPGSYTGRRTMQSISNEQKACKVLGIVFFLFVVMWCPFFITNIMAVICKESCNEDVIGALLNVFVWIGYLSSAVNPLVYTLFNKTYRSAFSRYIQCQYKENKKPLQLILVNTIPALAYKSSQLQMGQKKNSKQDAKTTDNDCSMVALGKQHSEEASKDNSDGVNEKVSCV
Sequence of KiSS-1 receptor (Homo sapiens) (Q969F8 whole entry, looked up): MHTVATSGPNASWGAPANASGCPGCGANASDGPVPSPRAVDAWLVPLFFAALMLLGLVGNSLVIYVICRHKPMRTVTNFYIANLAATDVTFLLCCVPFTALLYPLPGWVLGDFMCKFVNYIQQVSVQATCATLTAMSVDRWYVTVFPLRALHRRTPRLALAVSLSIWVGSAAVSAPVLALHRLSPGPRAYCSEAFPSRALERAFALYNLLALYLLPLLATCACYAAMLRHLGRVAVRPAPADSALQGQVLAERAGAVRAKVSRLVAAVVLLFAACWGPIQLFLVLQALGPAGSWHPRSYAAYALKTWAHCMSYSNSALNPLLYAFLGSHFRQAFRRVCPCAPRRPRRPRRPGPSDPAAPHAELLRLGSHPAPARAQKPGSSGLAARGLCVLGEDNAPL
Sequence of Muscarinic acetylcholine receptor M1 (Homo sapiens) (P11229 whole entry, looked up): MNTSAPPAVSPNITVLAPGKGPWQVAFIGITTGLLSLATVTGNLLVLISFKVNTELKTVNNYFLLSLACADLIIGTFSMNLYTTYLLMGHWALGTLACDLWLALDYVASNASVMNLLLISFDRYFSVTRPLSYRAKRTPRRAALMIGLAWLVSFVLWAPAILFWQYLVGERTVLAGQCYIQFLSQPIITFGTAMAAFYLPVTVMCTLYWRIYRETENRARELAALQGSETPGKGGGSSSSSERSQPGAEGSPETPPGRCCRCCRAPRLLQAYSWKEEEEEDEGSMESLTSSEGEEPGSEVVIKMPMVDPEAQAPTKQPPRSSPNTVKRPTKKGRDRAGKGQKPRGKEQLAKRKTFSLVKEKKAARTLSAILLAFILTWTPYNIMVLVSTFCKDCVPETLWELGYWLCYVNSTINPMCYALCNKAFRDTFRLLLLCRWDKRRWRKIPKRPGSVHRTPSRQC
Sequence of Gonadotropin-releasing hormone receptor (Homo sapiens) (P30968 whole entry, looked up): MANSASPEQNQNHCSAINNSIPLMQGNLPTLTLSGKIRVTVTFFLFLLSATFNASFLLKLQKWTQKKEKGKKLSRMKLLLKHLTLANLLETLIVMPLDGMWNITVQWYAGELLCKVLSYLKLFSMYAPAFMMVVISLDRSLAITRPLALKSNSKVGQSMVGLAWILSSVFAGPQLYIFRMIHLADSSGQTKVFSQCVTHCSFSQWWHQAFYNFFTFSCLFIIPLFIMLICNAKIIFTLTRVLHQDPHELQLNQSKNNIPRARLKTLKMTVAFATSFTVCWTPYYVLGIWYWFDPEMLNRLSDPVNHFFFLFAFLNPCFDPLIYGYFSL
Sequence of Beta-2 adrenergic receptor (Homo sapiens) (P07550 whole entry, looked up): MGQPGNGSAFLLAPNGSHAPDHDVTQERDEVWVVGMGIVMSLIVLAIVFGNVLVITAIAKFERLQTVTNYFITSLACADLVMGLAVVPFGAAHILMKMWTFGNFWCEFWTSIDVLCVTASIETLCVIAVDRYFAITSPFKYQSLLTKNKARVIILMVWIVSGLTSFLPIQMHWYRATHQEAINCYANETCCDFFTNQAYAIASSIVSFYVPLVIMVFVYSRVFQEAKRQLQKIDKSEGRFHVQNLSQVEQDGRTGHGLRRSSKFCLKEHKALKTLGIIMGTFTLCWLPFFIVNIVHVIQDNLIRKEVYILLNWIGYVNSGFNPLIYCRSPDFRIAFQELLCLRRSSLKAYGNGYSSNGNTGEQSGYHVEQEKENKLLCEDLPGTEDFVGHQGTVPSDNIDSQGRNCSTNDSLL

As to `CC(=O)OC(C)C`, the Potency result in [1], in assay [2], in [3], in assay [4], in [5] and in [6] was “inactive” in each case. Also, the Potency result in assay [7], in assay [8], in assay [9], in assay [10], in assay [11] and in [12] was “inactive” each time. For the same molecule, the Potency result in assay [13], in assay [14], in assay [15], in [16], in assay [17] and in [18] was “inactive” in each case.
With `Cc1ccc(O)c(-n2nc3ccccc3n2)c1`, the Potency result in assay [1], in assay [3], in assay [4], in assay [5], in [6] and in assay [8] was “inactive” throughout. Further, the Potency entry in [9], in assay [10], in assay [11], in assay [12], in assay [13] and in assay [19] was “inactive” each time. Further, the Potency entry in [20], in assay [15], in assay [16] and in assay [17] was “inactive” throughout. In addition, the Potency is 60.6 µM (active) and 27.3 µM (active) and 5.96 µM (active) in assay [2]; 50.9 µM (active) and inactive in assay [7].
Regarding `O=C1O[C@H]([C@H](O)CO)C(O)=C1O`, the Potency entry in assay [1], in [2], in assay [3], in assay [4], in [5] and in [6] was “inactive” throughout. Further, the Potency entry in assay [7], in assay [8], in [9], in assay [10], in assay [14] and in assay [20] was “inactive” each time. Further, the Potency result in assay [15], in assay [16], in assay [17] and in [18] was “inactive” throughout.
Consider `CC(=O)OC/C=C(C)/C=C/C=C(C)/C=C/C1=C(C)CCCC1(C)C`, for which the Potency entry in assay [1], in assay [3], in assay [4], in [5], in assay [6] and in assay [7] was “inactive” each time. In addition, the Potency entry in [8], in assay [9], in [11], in assay [12], in assay [13] and in assay [14] was “inactive” throughout. Moreover, the Potency result in [20], in [15], in [16], in assay [17] and in assay [18] was “inactive” each time. In addition, the Potency in assay [2] was 66.9 µM (active) and 54.5 µM (active) and 29.8 µM (active).
Turning to `O=C(Nc1ccccc1SSc1ccccc1NC(=O)c1ccccc1)c1ccccc1`, the Potency in assay [1] was 6.14 µM (active) and 6.11 µM (active); in assay [2], 4.88 µM (active) and 6.11 µM (active). In addition, the Potency entry in assay [3], in [4], in assay [5], in assay [7], in assay [8] and in [9] was “inactive” each time. Moreover, the Potency entry in assay [10], in assay [11], in [12], in assay [13], in assay [19] and in [15] was “inactive” in each case. Besides, the Potency result in [16], in [17] and in [18] was “inactive” each time.
Take `O=C(O)c1ccccc1`: the Potency entry in assay [1], in assay [2], in assay [3], in assay [4], in assay [5] and in assay [7] was “inactive” throughout. Also, the Potency entry in assay [8], in assay [9], in assay [10], in assay [20], in [15] and in [16] was “inactive” each time. Further, the Potency result in assay [17] and in assay [18] was “inactive” in each case.
For `C=CC(=O)OCCCC`, the Potency entry in assay [1], in [2], in [3], in assay [4], in assay [5] and in [7] was “inactive” each time. In addition, the Potency entry in assay [8], in assay [9], in assay [10], in [11], in assay [12] and in [13] was “inactive” each time. Also, the Potency result in assay [19], in [14], in [20], in assay [17] and in [18] was “inactive” throughout.
With `CCCCC(CC)COC(=O)/C=C/c1ccc(OC)cc1` (stereo unspecified), the Potency entry in assay [1], in [2], in assay [3], in assay [4], in assay [5] and in [7] was “inactive” in each case. The Potency entry in assay [8], in [9], in assay [10], in assay [11], in assay [12] and in assay [19] was “inactive” throughout. Also, the Potency entry in assay [14], in assay [20], in assay [15], in assay [16], in assay [17] and in assay [18] was “inactive” throughout.
